Bioassay records deposited in PubChem by National Center for Advancing Translational Sciences (NCATS).
This is a sample that favours compounds with a hit; in the whole collection about 4.8% have one here.
D3 ag = activates the human D3 dopamine receptor | D3R DiscoveRx beta-arrestin cells, luminescence, 90 min | max activation, % | AID 652048 | 0.58% of 410,000 active | P35462; in the data active = max activation above about 30%; also: 0% is about no effect
Target sequence (P35462 whole entry, looked up): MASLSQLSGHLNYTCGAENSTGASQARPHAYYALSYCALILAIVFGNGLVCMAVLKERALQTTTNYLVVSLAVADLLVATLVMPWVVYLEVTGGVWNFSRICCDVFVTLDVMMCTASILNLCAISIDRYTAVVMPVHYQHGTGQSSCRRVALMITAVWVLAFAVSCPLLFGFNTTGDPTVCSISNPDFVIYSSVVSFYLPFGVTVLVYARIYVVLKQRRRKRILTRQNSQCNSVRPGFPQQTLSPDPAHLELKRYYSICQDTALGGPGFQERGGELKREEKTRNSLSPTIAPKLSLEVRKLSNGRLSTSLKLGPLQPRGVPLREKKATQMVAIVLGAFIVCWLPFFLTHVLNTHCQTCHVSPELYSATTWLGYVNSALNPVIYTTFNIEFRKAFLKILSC
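Agonist mode: compounds and dopamine controls were applied to plated cells for 90 min at 37 degrees C after an overnight attachment at 1500 cells/well. Luminescent read-out followed 30 - 60 minutes at room temperature with DiscoveRx detection reagent.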
ATXN viability = cell viability loss in ATXN counter-screen | S2 cells (HEK-293 line with an ATXN2-luciferase reporter) viability, CellTiter-Fluor protease fluorescence, 24 h | Potency, µM (series often up to 56.7 µM), most hits filed as cytotoxic | 0.49% of 400,000 active | AID 651635; also: potency is read from the fitted curve at half-maximal effect; nearly all actives have a fitted effect of over 40% in size
HepG2 tox = HepG2 cytotoxicity, counter-screen for TGF-b inhibitors. Potency, µM (top dose mostly 46.1 µM), without a hit: top-dose activity change, negative = cytotoxicity, most hits filed as cytotoxic. AID 588856. 0.76% of 410,000 active. HepG2 CAGA-GFP viability, ATP luminescence, 18 h; also: potency is read from the fitted curve at half-maximal effect
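HepG2 CAGA-GFP cells (1000/well, DMEM with 1% FBS) received compound, then TGF-beta at 500 pg/mL final, and were incubated 18 hours at 37 degrees C. Viability was read by CellTiter-Glo luminescence. Media-only wells were set as complete cell-killing and DMSO as no toxicity.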
DRD3 antagonist = antagonists of human D3 dopamine receptor; P35462; D3R cells, DiscoveRx beta-arrestin luminescence, antagonist mode; hits give low values; max response, negative = inhibition, %; 2.5% of 360,000 active; AID 652054; in the data active = max response below about -50%; inconclusive = no clear call, values can overlap the other calls; also: % is scaled to controls: 0 for no effect and ±100 for the full control effect
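Cells plated overnight at 1500 cells/well, then exposed to library compounds with dopamine controls for 90 minutes at 37 degrees C. DiscoveRx reagent added for 30–60 minutes at room temperature; luminescence read, quantitative HTS format.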
TGFb SMAD3 inh = inhibitors of TGF-b signaling; HepG2 CAGA-GFP TGF-b/SMAD3 reporter, GFP fluorescence, 18 h; TGF-beta stimulated, 500 pg/mL final; Potency, µM (doses to about 46.1 µM), for the others: at the highest dose activity, negative = inhibition, usual class: inhibitors; 1.2% of 410,000 active; AID 588855; also: potency is read from the fitted curve at half-maximal effect; % is scaled to controls: 0 for no effect and ±100 for the full control effect; nearly all actives have a fitted effect of over 65% in size
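Cell-based qHTS in HEPG2 carrying a CAGA-GFP Smad reporter; compounds added before 500 pg/mL final TGF-beta, 18 h incubation at 37 degrees C, GFP fluorescence quantified per cell by imaging cytometry.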
ATXN2 expr inh = inhibitors of ATXN2 expression | Potency, µM (doses to about 57 µM), inactives show at the highest dose activity change, negative = inhibition, hits mostly inhibitors | AID 1745845 | HEK-293 ATXN2-luciferase reporter, luminescence, 24 h | 0.72% of 360,000 active; also: potency is read from the fitted curve at half-maximal effect; % is scaled to controls: 0 for no effect and ±100 for the full control effect; nearly all actives have a fitted effect of over 55% in size
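ATXN2-luciferase reporter cells (luciferase flanked by upstream and downstream ATXN2 gene portions) were treated 24 h at 37 °C with compounds at up to 57 uM. SteadyGlo luminescence gave expression; GF-AFC fluorescence gave viability.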
Starred values were filed as active, the others as inactive; i = inactive; ? = inconclusive; / = no result given; ! = not active in a repeat. Unless noted, calls follow the shape of the dose curve; as a rule, active = well fitted curve in the direction sought with a large enough effect; inconclusive = small, poorly fitted or top-dose-only effect, or another doubt; inactive = no such curve, though single readings can be large; an effect the other way counts as inactive or inconclusive.

SMILES	D3 ag	ATXN viability	HepG2 tox	DRD3 antagonist	TGFb SMAD3 inh	ATXN2 expr inh
O=C1CCN(Cc2cccc(C(F)(F)F)c2)CCN1Cc1ccccn1	/	i	/	/	/	/
CCOC(=O)C1(CCOc2ccccc2)CCN(Cc2ccc(-n3cccn3)cc2)CC1	1	?	-22%	-71*	-23%	/
O=C1C2ON(c3ccccc3)C(c3cccnc3)C2C(=O)N1c1ccc(Cl)c(Cl)c1 (configuration not stated)	47*	i	6%	30	7%	1%
O=C(CCOCCOCCOCCOCCC(=O)Nc1c(I)cc(I)c(C(=O)O)c1I)Nc1c(I)cc(I)c(C(=O)O)c1I	/	i	/	/	/	6%
CC(=O)N(C)c1ccc(OCC(O)Cn2c3ccc(Cl)cc3c3cc(Cl)ccc32)cc1 (configuration not stated)	11	?	14µM*	16	?	?
Cc1ccc(OCc2ccc(-c3nc(C#N)c(NCc4cccnc4)o3)o2)cc1	1	?	-24%	/	-27%	?
COc1c(C)cccc1C(=O)Nc1ccc(Cl)c(-c2nc3cc(C)ccc3o2)c1	-1	i	-16%	/	?	-17%
COc1cc(/C=N/NC(=O)c2cc(-c3ccc4c(c3)OCO4)n[nH]2)ccc1O	61*	i	-1%	38	45%	/
Clc1ccc2nc(C3CCCCC3)c(Cc3ccccc3)n2c1	6	i	-11%	23	-20%	5%
CCCNC(=S)NC1CC2CCCC(C1)N2Cc1ccc(F)cc1 (configuration not stated)	-19	i	-27%	-101*	0%	/
Cc1ccc(C)c(NC(=S)NC(NC(=O)OCc2ccccc2)C(Cl)(Cl)Cl)c1 (configuration not stated)	-3	i	-14%	?	-21%	-2%
COc1ccc(C(=O)CSc2nc(C(C)(C)C)nc3ccccc23)cc1	7	i	-31%	64	20µM*	-23%
O=S(=O)(c1ccc(Cl)cc1)c1nc(-c2cccs2)oc1SCc1ccccc1F	7	i	-17%	/	-12%	0%
CCn1c2ccccc2nc2cc3c(cc21)c(Cl)c(=O)c1ccccc13	3	/	-119%	-17	18µM*	/
CC(=O)c1cccc(NC(=O)C2CCN(c3ncnc4c3nc3n4CCCCC3)CC2)c1	4	/	-25%	/	18µM*	/
Cc1cccc(C)c1-n1nnnc1C(c1ccnc2ccccc12)N1CCN(C/C=C/c2ccccc2)CC1 (configuration not stated)	-14	?	13%	-116*	?	?
COCCN1C(=O)N[C@@H](c2ccccc2)[C@H](C(C)=O)[C@H]1C	-7	i	17%	2	2%	0%
Cc1ccccc1C(=O)N1CCC(c2nc3ccccc3s2)CC1	2	?	-21%	/	?	?
CCOC(=O)c1c(/N=C/c2cc(OC)cc([N+](=O)[O-])c2O)sc(C)c1C	-16	?	8%	-71*	-1%	-9%
COc1cccc(CN2CCSCC2)c1OC	3	i	1%	2	9%	-2%
COc1ccc(Br)cc1C(=O)Nc1ccc(Cc2ccncc2)cc1	-12	i	-40%	11	-7%	-25%
COc1ccc(OC)c(CCNC(=O)CCc2cn(Cc3cc(C)ccc3C)c3ccccc23)c1	-17	/	-19%	/	-32%	/
NC(=O)c1ncn([C@@H]2O[C@H](CO)[C@@H](O)[C@@H]2O)n1	/	/	/	/	/	44%
OC(c1ccccc1)C1CN(Cc2ccccc2)CCC1(O)c1ccccc1 (configuration not stated)	-37	i	-40%	-59*	-7%	-19%
CCCC(=O)C1=C(c2ccc(C)c(C)c2)N(C(=O)CCC)n2c(CC)nnc2S1	1	/	-27%	/	-16%	/
SMILES	D3 ag	ATXN viability	HepG2 tox	DRD3 antagonist	TGFb SMAD3 inh	ATXN2 expr inh
S=C(Nc1cccc(Cl)c1Cl)NC1CCN(Cc2ccccc2)CC1	-20	i	-32%	-90*	0%	?
O=C(Cn1c(=O)oc2cc(S(=O)(=O)N3CCCC3)ccc21)N1CCN(c2ccccc2)CC1	-8	i	-5%	-58*	19%	?
OC1(c2ccc(F)cc2)CCN(Cc2cccnc2)CC1	-5	/	-2%	-61*	?	-15%
CC1=CC(O)=NS(=O)(=O)O1	/	/	15%	/	25%	/
CC(C)Cn1c(=O)c2sccc2n2c(CCCC(=O)Nc3ccc(Cl)cc3)nnc12	-10	/	-22%	/	-27%	/
COc1ccc(C(NC(=O)/C=C/c2ccco2)c2ccc(OC)c(OC)c2)cc1OC	-5	i	10%	-56*	?	8%
CC(=O)Nc1cc(C(=O)N2CCCC2)ccc1Sc1ccc(Cl)cc1	63*	i	-10%	58	-2%	-4%
COc1cc2nc(N3CCCN(C)CC3)nc(NC3CCN(C)C3)c2cc1OC (configuration not stated)	/	/	-9%	/	?	/
O=[N+]([O-])c1ccc(N/N=C/c2cccc(O)c2O)c(S(=O)(=O)N2CCOCC2)c1	-8	i	-23%	-64*	?	/
O=C(N/N=C/c1cc([N+](=O)[O-])ccc1O)c1cccc2cc[nH]c12	4	?	-83%	-6	13µM*	3.2µM*
COc1cc(C2c3c(-c4ccc(C)cc4)n[nH]c3C(=O)N2c2ccc(F)cc2)ccc1O (configuration not stated)	6	?	-51%	/	11µM*	?
O=C(O)CCc1c(C(=O)O)[nH]c2ccccc12	-9	i	10%	11	17%	-8%
Cc1ccc(-c2c(C(=O)NCCc3ccc(Cl)cc3)oc(=O)c3ccccc23)cc1	-1	i	-2%	/	11µM*	-38%
Cc1ccc2c(c1)C(=O)C(=O)N2Cc1ccc(C(F)(F)F)cc1	-30	28µM*	18µM*	-51*	16µM*	?
Cc1nn(CC(O)CN2c3ccccc3Sc3ccccc32)c(C)c1Br (configuration not stated)	-4	i	-121%	-23	13µM*	0%
O=C(O)c1ccccc1NCCc1ccccc1	/	i	/	/	/	44%
Cc1ccc(N2C(=O)c3cccc4cccc(c34)C2=O)cc1	-7	i	-15%	-11	-17%	-33%
CCOC(=O)c1cnc2ccc(OC)cc2c1NCCc1ccc(OC)c(OC)c1	6	?	-47%	23	16µM*!	28µM*!
CCC(C(=O)N1CCN(c2cc(Cl)ccc2C)CC1)n1nc(C)n2c(cc3occc32)c1=O (configuration not stated)	-6	?	-29%	/	?	?
